In the library only some 17% were active in any assay of this set; here they are far more common.
TDP1 cell noCPT: qHTS for Inhibitors of human tyrosyl-DNA phosphodiesterase 1 (TDP1): qHTS in cells in absence of CPT; DT40 Tdp1-/- hTDP1 cells, no CPT, ATP luminescence, 48 h; Potency, µM (top dose mostly 46.2 µM), for inactives: at the highest dose activity change, negative = growth inhibition, actives largely listed as inhibitors; 15% of 420,000 active; AID 686978, 2013; also: % is scaled to controls: 0 for no effect and ±100 for the full control effect; nearly all actives have a fitted effect of over 55% in size
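Luminescent ATP content (CellTiter-Glo) served as the growth readout. Knockout chicken DT40 cells expressing human TDP1 were exposed to compounds without camptothecin for a minimum 48 hr at 37 °C.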
DT40 TDP1 CPT: growth inhibition of DT40 Tdp1-/-;hTDP1 cells with camptothecin (screen for TDP1 inhibitors); chicken DT40 Tdp1-/-;hTDP1 cells + 20 nM CPT, ATP luminescence, 48 h; Potency, µM (titrated, usually from 46.2 µM), inactives show at the highest dose activity change, negative = growth inhibition, usual class: inhibitors; 12% of 420,000 active; AID 686979; also: % is scaled to controls: 0 for no effect and ±100 for the full control effect; nearly all actives have a fitted effect of over 55% in size
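Chicken DT40 Tdp1-/- cells stably complemented with human TDP1 were seeded at 400 cells/well in medium containing 20 nM camptothecin, exposed to pin-transferred compounds, and grown at 37 °C for at least 48 hr. Viability was read as ATP luminescence.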
TDP1 inh: inhibitors of human tyrosyl-DNA phosphodiesterase TDP1. recombinant TDP1, AlphaScreen DNA substrate cleavage. Q9NUW8. 0.28% of 350,000 active. AID 485290. Potency, µM (top dose mostly 130 µM), for the others: at the top dose activity change, negative = inhibition, hits mostly inhibitors; also: % is scaled to controls: 0 for no effect and ±100 for the full control effect; nearly all actives have a fitted effect of over 40% in size
Target sequence (Q9NUW8 whole entry, looked up): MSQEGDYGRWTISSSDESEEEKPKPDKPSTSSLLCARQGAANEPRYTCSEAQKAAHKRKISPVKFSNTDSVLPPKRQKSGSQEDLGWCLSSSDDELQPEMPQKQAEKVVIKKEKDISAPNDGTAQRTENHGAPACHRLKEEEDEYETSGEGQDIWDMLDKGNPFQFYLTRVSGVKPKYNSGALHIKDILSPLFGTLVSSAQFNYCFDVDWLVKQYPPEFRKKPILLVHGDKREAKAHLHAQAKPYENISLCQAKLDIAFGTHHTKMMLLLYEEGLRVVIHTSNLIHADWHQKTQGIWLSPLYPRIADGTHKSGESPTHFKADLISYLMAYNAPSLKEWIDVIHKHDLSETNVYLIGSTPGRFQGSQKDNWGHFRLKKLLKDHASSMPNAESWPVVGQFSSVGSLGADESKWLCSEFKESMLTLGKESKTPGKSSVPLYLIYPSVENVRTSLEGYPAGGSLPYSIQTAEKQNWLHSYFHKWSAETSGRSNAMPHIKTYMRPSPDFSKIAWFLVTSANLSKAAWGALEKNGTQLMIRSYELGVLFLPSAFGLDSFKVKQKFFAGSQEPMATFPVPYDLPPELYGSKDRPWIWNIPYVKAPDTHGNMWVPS
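Steps: enzyme plus compound, 15 min RT; add biotin/phosphotyrosine-FITC oligonucleotide (15 nM final), react 5 min; add donor/acceptor beads (10 ug/ml final), 10 min; read AlphaScreen. Tdp1 at 1 nM final.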
ClpP mod: qHTS Assay for Activators of ClpP | Potency, µM (series often up to 57.5 µM), inactives show at the top dose activity change, negative = active | purified B. subtilis ClpP, FRET peptide cleavage, 20 min | ATP-dependent Clp protease proteolytic subunit (Bacillus subtilis (strain 168)), P80244 | AID 651965, 2013 | 1.9% of 340,000 active; active = well fitted falling curve with a large enough effect; inconclusive = small, poorly fitted or top-dose-only effect; inactive = no such curve, though single readings can be large or run the other way; also: the source files actives as falling curves though it sought activators and does not explain the sign; nearly all actives have a fitted effect of over 65% in size
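Buffer: 100 mM Tris/HCl pH8, 100 mM KCl, 0.05% low protease BSA, 2.5% glycerol, 0.01% Tween-20. ClpP 10 microg/mL final; 20 min RT; delta FRET normalized to ADEP and DMSO controls.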
The depositor's hits bear a star; ? = inconclusive; nt = no result given; [ ] = another dose, or the depositor's remark. Unless noted, calls follow the shape of the dose curve; as a rule, active = well fitted curve in the direction sought with a large enough effect; inconclusive = small, poorly fitted or top-dose-only effect, or another doubt; inactive = no such curve, though single readings can be large; an effect the other way counts as inactive or inconclusive. Potency is read from the fitted curve at half-maximal effect.

SMILES	TDP1 cell noCPT	DT40 TDP1 CPT	TDP1 inh	ClpP mod
CCCCOc1ccc(S(=O)(=O)NCc2csc(-c3ccc(OC)cc3)n2)cc1	?	?	0.0%	12.6µM*
CC(=O)Nc1ccccc1NC(=O)c1cc(C)ccc1C	8.6%	17.1%	-2.7%	nt
N=C(N)SCc1nc2ccccc2c(=O)n1-c1ccccc1Cl	20.6µM*	25.9µM*	-1.9%	?
CCOC(=O)c1cnc2ccc(Cl)cc2c1NCCN(C)C	?	-3.0%	-1.6%[56.1 µM]	13.5%
CSC1=NC(C)(C)C=C(/C=C/c2c(Cl)cccc2Cl)N1	4.3%	14.3%	2.9%	nt
CCCNC(=O)c1ccccc1NC(=O)c1ccccc1N(C)S(C)(=O)=O	-15.1%	-14.1%	-8.7%	1.6%
Cc1ccc(-c2nnc(Nc3ccc4c(c3)OCO4)c3ccccc23)cc1S(N)(=O)=O	?	?	5.6%	0.7%
COc1cccc2sc3ccc(C#CC4(N)CCCCC4)cc3c(=O)c12	14.6µM*	16.4µM*	nt	-2.0%
COc1ccc(C(=O)Nc2ccc3[nH]ccc3c2)cc1	25.9µM*	?	nt	0.7%
CC1CC(C)CN(c2nc(N(C)c3ccccc3)nc(N)c2[N+](=O)[O-])C1 (centres undefined)	13µM*	?	nt	-1.3%
CCCCCSc1nnc2c(n1)[nH]c1c(C)cccc12	2.91µM*	9.2µM*	nt	-1.5%
COc1ccccc1/C=C/C=N/NC(=O)c1ccc(=O)n(C)c1	-11.6%	-4.4%	5.4%	-23.8%
CC(C)(O)C#Cc1ccc(CN2CCc3nnc(CCNC(=O)c4ccco4)n3CC2)cc1	-11.5%	2.2%[9.04 µM]	nt	nt
CC1Cc2ccccc2N1S(=O)(=O)c1cccc(C(=O)NC2CC2)c1 (centres undefined)	13µM*	18.4µM*	1.0%	0.5%
COc1ccc(S(=O)(=O)N2CCCCCC2)cc1C(=O)NCc1ccc(C)cc1	?	?	-0.1%	-4.8%
CC1CCC/C(=C\c2ccc(O)cc2)C1=O (centres undefined)	-52.6%	-51.7%	nt	-1.2%
Cc1ccc(S(=O)(=O)Cc2cc(F)c([N+](=O)[O-])cc2[N+](=O)[O-])cc1	2.91µM*	3.66µM*	16.9%	0.8%
COc1ccc(C2CC(=O)c3cnc4c(-c5ccc(F)cc5)c(C)nn4c3C2)cc1OC (centres undefined)	-5.1%	4.3%	-5.8%	0.6%
O=C(c1ccc2c(c1)OCCO2)N(Cc1cccnc1)c1nc2c(F)cccc2s1	?	20.6µM*	2.7%	-3.8%
CCC(CC)CN1CCC(CN2C(=S)NC[C@@H]2CC(C)C)CC1	-18.8%	?	nt	-1.2%
Cc1ccc(C(=O)NCCN(C)C)c(C)c1	-14.0%	-1.3%	4.4%	0.0%
Cc1cc(S(=O)(=O)N2CCN=C2c2ccccc2)c(Cl)cc1Cl	?	?	0.0%	0.1%
O=C(Nc1cccc(S(=O)(=O)N2CCCC2)c1)c1ccccc1OC(F)F	-29.7%	-21.2%	0.0%	-2.8%
CCOC(=O)c1cc(-c2ccc(C)cc2)n(CCC(=O)Nc2nc3c(C)cccc3s2)c1C	?	?	4.9%	-14.1%
COC(=O)c1cc2oc3ccccc3c2n1Cc1c(F)cccc1Cl	-1.4%	-8.4%	2.0%	2.51µM*
SMILES	TDP1 cell noCPT	DT40 TDP1 CPT	TDP1 inh	ClpP mod
O=S(=O)(c1ccccc1)N1CN(c2ccc(F)cc2F)c2nc3ccccc3nc21	25.9µM*	?	1.3%	1.9%
COc1cc(OC)cc(C(=O)OCC(=O)NC2CCCCCCC2)c1	?	-26.1%	nt	-25.7%
Cc1ccccc1-c1cc(C(=O)NCc2ccco2)n(CC2CC(c3cccnc3)=NO2)n1 (centres undefined)	20.6µM*	18.4µM*	2.4%	-3.2%
COc1cccc(N2CCN(C(=O)CCCCCn3c(=S)[nH]c4cc5c(cc4c3=O)OCO5)CC2)c1	?	20.6µM*	1.0%	-0.9%
CCC(=O)c1ccc(OCc2ccccc2)c(OC)c1	?	13.9%	-1.1%	-4.1%
Cn1ccc2c(/C=C/c3ccc(F)cc3)cc3c(c21)C1CCC3O1 (centres undefined)	11.6µM*	25.9µM*	nt	5.4%
O=C([C@@H]1CC=C[C@@H]2CCN(C3CCCCC3)C(=O)[C@@H]21)N1CCOCC1	-8.5%	0.1%	nt	0.4%
CCOC(=O)c1[nH]c(C)c(C(=O)Nc2ccccc2C)c1C	1.46µM*	1.64µM*	-5.2%	-3.9%
COc1ccc(-c2nc(CN3CCC(C(=O)NCCCOC(C)C)CC3)c(C)o2)cc1OC	-15.2%	-1.8%	3.5%	-15.5%
COC(=O)c1cc(N/C(N)=N/c2nc(C)cc(C)n2)cc(C(=O)OC)c1	?	?	nt	-0.6%
CC(=O)OCC1OC(C#Cc2ccc(F)cc2F)C=CC1OC(C)=O (centres undefined)	nt	nt	-0.5%[21 µM]	nt
O=C(COc1cc(O)c2c(=O)c3ccccc3oc2c1)OCc1ccccc1	-1.8%	16.1%	6.0%	nt
CCCc1cc(=O)[nH]c(Nc2cc(C)cc(C)c2)n1	?	?	4.9%	-4.3%
CCN1C(=O)[C@H]2[C@@H](c3ccc(-c4ccc(OC)cc4)cc3)N[C@@](CC(C)C)(C(=O)OC)[C@H]2C1=O	23.1µM*	?	-3.8%	4.3%
NC(=O)CSc1cn(Cc2cccc(F)c2)c2ccccc12	?	13µM*	4.7%	nt
CCCN1CCN(CC2=C(C(=O)OCC)C(c3cccc(OC)c3OC)NC(=O)N2)CC1 (centres undefined)	-25.5%	-3.3%	-1.2%	-1.2%
N#Cc1c(NC(=O)CSc2nc(N)cc(=O)[nH]2)sc2c1CCCC2	23.1µM*	?	1.2%	nt
CC#CC[N+](C)(C)CCCCCCCC	9.2µM*	11.6µM*	nt	nt
COc1ccc2c(c1)CC/C(=C\C=C\c1ccccc1)C2=O	23.1µM*	?	4.5%[56.1 µM]	-7.5%
COc1ccc2c(C)c(CCC(=O)NCc3cccc(Cl)c3)c(=O)oc2c1	?	?	3.7%	4.9%
COc1ccc(C(C(=O)NC2CCCCC2)N(C(=O)CCl)c2cccc(Cl)c2)cc1 (centres undefined)	1.84µM*	2.31µM*	-4.6%	-9.9%
S=C(Nc1ccccn1)c1ccccn1	0.92µM*	0.92µM*	8.4%	-0.9%
Cc1cc(-n2cnc(-c3cn[nH]c3C)n2)no1	2.0%	-10.5%	6.8%	nt
CCOc1ccc(NC(=O)Cn2cc(C(=O)c3ccccc3)c(=O)c3cc(OC)ccc32)cc1	?	?	6.4%	-7.3%
CCN1C(=O)[C@H]2[C@@H](c3ccc(-c4ccc(Cl)c(Cl)c4)cc3)N[C@@](CC(C)C)(C(=O)OC)[C@H]2C1=O	?	4.11µM*	-2.9%	-20.3%

Screens deposited in PubChem BioAssay by National Center for Advancing Translational Sciences (NCATS).
